Assay results from PubChem BioAssay (EPA / NIEHS).
Active and inactive are the calls of the source. How the source made its calls: active means hit-call score of the fitted dose curve at least 0.9, where 1 is the maximum; inactive means score below 0.9.

Read-out: Alkaline Phosphatase, Placental (ALPP) gene, ALPP (gene 250)
Experiment: LTEA_HepaRG_ALPP: Life Technologies and Expression Analysis (LTEA) Assay for Alkaline Phosphatase, Placental (ALPP) gene using HepaRG (AID 2283468);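 on AC50: ALPP transcript by TaqMan qRT-PCR normalized to ACTB GAPDH and POLR2A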
Conditions: mRNA level, 48 h; actives raise or lower the signal
Description: LTEA_HepaRG is a cell based, multiplexed-readout assay that uses HepaRG, a human liver cell line, with measurements taken at 48 hours after chemical dosing on a 96-well plate.LTEA_HepaRG_ALPP is one of 102 assay component(s) measured in the LTEA HepaRG cell culture assay. It is a marker of Cell proliferation, survival, death.Data from the assay component LTEA_HepaRG_ALPP was analyzed into 1 endpoint. This assay endpoint, LTEA_HepaRG_ALPP, was analyzed with bidirectional fitting relative to DMSO as the negative control and baseline of activity. Using a type of inducible reporter, measures of mRNA induction for gain or loss-of-signal activity can be used to understand regulation of transcription factor activity. To generalize the intended target to other relatable targets, this assay endpoint is annotated to the phosphatase intended target family, where the subfamily is Cell proliferation, survival, death.
A total of 1060 chemcials from the ToxCast library were tested in eight-point concentration-response experiments. Cell culture and cytotoxicity assays were conducted at Thermo Fisher Scientific's Custom Services facility (Madison, WI). A single lot of human HepaRG cells (Thermo Fisher Scientific, Frederick, MD) was used for the cell culture experiments. 96-well format collagen type I coated plates of human HepaRG cells were prepared using established methods. Briefly, cryopreserved HepaRG cells were thawed, plated at a density of approximately 100,000 cells/well in HepaRG Thaw, Plate, and General Purpose media (HPRG770, Thermo Fisher Scientific), and incubated for 48 hours. 0.5% DMSO was selected as vehicle control to balance the requisite need of DMSO in HepaRG cultures to maintain differentiation (for example, baseline metabolism, proportions of hepatocytes vs. cholangiocytes), while enabling further hepatic receptor pathway activation (for example, PXR and CAR) in response to chemical exposure. 48 hours after plating, the culture medium was replaced with HepaRG Serum-Free Incudtion Media. Cells were exposed to each test chemical in duplicate and maintained in CO2 incubators for another 48 hours. Chemical plates were thawed to room temperature and 200x concentrations of treatment groups were prepared. 8-point conentration-reponse curves were made with the highest exposure at 100 uM, followed by half-log dilutions, all in 0.5% DMSO. Each test plate contained variouse controls, induction positive controls (1mM phenobarbital), cytotoxicity positive controls ([…] aflatoxin B1), vehicle controls (0.5% DMSO), and total lysis controls (0.5% DMSO). Cell morphology images were taken using an Essen IncuCyte FLR automated microscope, with six 96-well plates imaged in about 24 minutes. Images were captured and exported and JPEG files. Spent culture media was transfered to black-well plates for the LDH assay, and remaining media was sorted at -80 C for later use. Cells were treated with RLT buffer and frozen until shipped for gene expression analysis. Total RNA was isolated from the cell suspension in 75 uL of Buffer RLT (Qiagen, Germantown, MD 20874) by Quintiles/Expression Analysis (Durham, NC) using a custom isolation procedure. Total RNA from each plate well was transferred to a preamplification plate. Fluidigm's 96.96 Dynamic ArrayTM (Fluidigm, Amsterdam, the Netherlands) technology was used for gene expression analyses by quantitative reverse transcription polymerase chain reaction (qRT-PCR, performed by Quintiles/Expression Analysis, Durham, NC)89. Standard TaqManTM Assays (Applied Biosystems/ThermoFisher Scientific, Foster City, CA) were used to assess the expression of 93 genes selected based on their selectivity and sensitivity to important hepatic receptors known to be modulated by environmental chemicals; importance in human hepatocyte functionality; and hepatotoxicity. […]

Q: With OCC(CO)(CBr)CBr as the molecule, how does the outcome read?
A: inactive

Q: Which AC50 does the source give for O=C(CCCN1CCC(O)(c2ccc(Cl)cc2)CC1)c1ccc(F)cc1 here?
A: 36 µM (active)

Q: Which AC50 does the source give for Cc1[nH]nc2c1N=C(c1ccccc1Cl)c1cc([N+](=O)[O-])ccc1N2 here?
A: 1.59 µM (active)

Q: With CCC(C)c1ccccc1O (stereo unspecified) as the molecule, how does the outcome read?
A: inactive

Q: N=C(N)c1ccc(OCCCCCOc2ccc(C(=N)N)cc2)cc1 was tested. Which outcome did it give?
A: inactive

Q: CCCCCCCCCCCCCCC was tested. Which outcome did it give?
A: inactive

Q: Which outcome does the source give for CN(C)CCOC(c1ccccc1)c1ccccc1 here?
A: inactive

Q: For CCCCc1oc2ccccc2c1C(=O)c1cc(I)c(OCCN(CC)CC)c(I)c1, which AC50 is on record?
A: 22.8 µM (active)

Q: Which AC50 does the source give for CS(=O)(=O)c1ccc([C@@H](CC2CCCC2)C(=O)Nc2cnccn2)cc1Cl here?
A: 81.2 µM (active)

Q: How did the outcome turn out when CC(=O)Nc1ccc(O)cc1 was run?
A: inactive

Q: With CN(Cc1cnc2nc(N)nc(N)c2n1)c1ccc(C(=O)N[C@@H](CCC(=O)O)C(=O)O)cc1 as the molecule, how does the outcome read?
A: inactive

Q: How did the outcome turn out when CCCCC=O was run?
A: inactive

Q: O=C(c1ccccc1)c1ccccc1 was tested. Which outcome did it give?
A: inactive

Q: How did the outcome turn out when O=C1NS(=O)(=O)c2ccccc21 was run?
A: inactive

Q: With CCCCCCCCCCCCOS(=O)(=O)O as the molecule, how does the outcome read?
A: inactive

Q: For CCCCC(CC)C(=O)O (stereo unspecified), which outcome is on record?
A: inactive
